# Data taken from the supplement of paper PMC4022240.
# ± gives the standard deviation.
# T1: HaloTag-ATRX ADD domain (163-292)
# T1 chain: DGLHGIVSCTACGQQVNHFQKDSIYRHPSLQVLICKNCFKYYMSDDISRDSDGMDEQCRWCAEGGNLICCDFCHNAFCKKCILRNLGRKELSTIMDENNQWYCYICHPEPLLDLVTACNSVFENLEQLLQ
# B1: H3 20-32 L A T Kme A A R Kac S A P A T (peptide)
# chain: LATKAARKSAPAT
# B2: H3 20-32 L A T Kme A A R Kme S A P A T (peptide)
# chain: LATKAARKSAPAT
# B3: H3 20-32 L A T Kac A A R Kac S A P A T (peptide)
# chain: LATKAARKSAPAT
# B4: H3 20-32 L A T Kme2 A A R Kme2 S A P A T (peptide)
# chain: LATKAARKSAPAT
# B5: H3 20-32 L A T Kme3 A A R Kme3 S A P A T (peptide)
# chain: LATKAARKSAPAT
# B6: H3 20-32 L A T Kme A A R Kme2 S A P A T (peptide)
# chain: LATKAARKSAPAT
# B7: H3 20-32 L A T Kme3 A A R Kme2 S A P A T (peptide)
# chain: LATKAARKSAPAT
# B8: H3 20-32 L A T Kac A A R Kme S A P A T (peptide)
# chain: LATKAARKSAPAT
# B9: H3 20-32 L A T Kme3 A A R Kme S A P A T (peptide)
# chain: LATKAARKSAPAT
# B10: H3 20-32 L A T Kme3 A A R Kac S A P A T (peptide)
# chain: LATKAARKSAPAT
# Legend:
# Assay in all cases: peptide microarray binding signal (635 nm), min-max normalized on array (fraction of array maximum); higher = stronger binding
# Details in all cases: peptide region: H3 20-32
# [1] = target: T1, HaloTag-ATRX ADD domain (163-292)
# Summary of the method: (§1)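 Two probe formats were used for 1 h at 4°C: biotin-labelled HaloTag reader fusions (10 nM to 1 μM) with streptavidin-Alexa Fluor 647, and rabbit histone antibodies (1:10,000 to 1:2,000) with anti-rabbit Alexa 647. Both were applied to nitrocellulose arrays of histone 13-mer peptide–cellulose conjugates printed in triplicate with a Cy3 tracer and blocked overnight at 4°C. Signal was read at 635 nm and misprints at 532 nm on an Axon GenePix 4000B. Binding signal is expressed as the triplicate-spot mean intensity, min-max scaled for each library.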
# [2] = target: HaloTag-ING2 PHD (mouse Ing2 200-280)
# Summary of the method: as §1
# [3] = target: anti-H3K4me3 antibody ab8580
# Summary of the method: as §1
# [4] = target: anti-H3K9me3 antibody ab8898
# Summary of the method: as §1
# [5] = peptide modifications: H3K23me1 H3K27ac, binder concentration: 1:2,000 dilution
# [6] = peptide modifications: H3K23me1 H3K27ac, binder concentration: 1:10,000 dilution
# [7] = peptide modifications: H3K23me1 H3K27me1, binder concentration: 1:2,000 dilution
# [8] = peptide modifications: H3K23me1 H3K27me1, binder concentration: 1:10,000 dilution
# [9] = peptide modifications: H3K23ac H3K27ac, binder concentration: 1:2,000 dilution
# [10] = peptide modifications: H3K23ac H3K27ac, binder concentration: 1:10,000 dilution
# [11] = peptide modifications: H3K23me2 H3K27me2, binder concentration: 1:2,000 dilution
# [12] = peptide modifications: H3K23me2 H3K27me2, binder concentration: 1:10,000 dilution
# [13] = peptide modifications: H3K23me3 H3K27me3, binder concentration: 1:2,000 dilution
# [14] = peptide modifications: H3K23me3 H3K27me3, binder concentration: 1:10,000 dilution
# [15] = peptide modifications: H3K23me1 H3K27me2, binder concentration: 1:2,000 dilution
# [16] = peptide modifications: H3K23me1 H3K27me2, binder concentration: 1:10,000 dilution
# [17] = peptide modifications: H3K23me3 H3K27me2, binder concentration: 1:2,000 dilution
# [18] = peptide modifications: H3K23me3 H3K27me2, binder concentration: 1:10,000 dilution
# [19] = peptide modifications: H3K23ac H3K27me1, binder concentration: 1:2,000 dilution
# [20] = peptide modifications: H3K23ac H3K27me1, binder concentration: 1:10,000 dilution
# [21] = peptide modifications: H3K23me3 H3K27me1, binder concentration: 1:2,000 dilution
# [22] = peptide modifications: H3K23me3 H3K27me1, binder concentration: 1:10,000 dilution
# [23] = peptide modifications: H3K23me3 H3K27ac, binder concentration: 1:2,000 dilution
# [24] = peptide modifications: H3K23me3 H3K27ac, binder concentration: 1:10,000 dilution
binder,measurement,setting,value
B1,peptide microarray binding signal,"[1]; peptide modifications: H3K23me1 H3K27ac, binder concentration: 50 nM",0.0232 ± 0.00051
same,peptide microarray binding signal,"[1]; peptide modifications: H3K23me1 H3K27ac, binder concentration: 500 nM",0.0506 ± 0.0021
same,peptide microarray binding signal,"[2]; peptide modifications: H3K23me1 H3K27ac, binder concentration: 10 nM",0.058 ± 0.0036
same,peptide microarray binding signal,"[2]; peptide modifications: H3K23me1 H3K27ac, binder concentration: 100 nM",0.0801 ± 0.006
same,peptide microarray binding signal,[3]; [5],0.0267 ± 0.0037
same,peptide microarray binding signal,[3]; [6],0.0268 ± 0.003
same,peptide microarray binding signal,[4]; [5],0.0161 ± 0.0018
same,peptide microarray binding signal,[4]; [6],0.0113 ± 0.0012
B2,peptide microarray binding signal,"[1]; peptide modifications: H3K23me1 H3K27me1, binder concentration: 50 nM",0.00404 ± 0.00027
same,peptide microarray binding signal,"[1]; peptide modifications: H3K23me1 H3K27me1, binder concentration: 500 nM",0.00976 ± 0.00044
same,peptide microarray binding signal,"[2]; peptide modifications: H3K23me1 H3K27me1, binder concentration: 10 nM",0.015 ± 0.00066
same,peptide microarray binding signal,"[2]; peptide modifications: H3K23me1 H3K27me1, binder concentration: 100 nM",0.0215 ± 0.0021
same,peptide microarray binding signal,[3]; [7],0.0102 ± 0.0036
same,peptide microarray binding signal,[3]; [8],0.01 ± 0.00092
same,peptide microarray binding signal,[4]; [7],0.00488 ± 0.00067
same,peptide microarray binding signal,[4]; [8],0.0045 ± 0.00019
B3,peptide microarray binding signal,"[1]; peptide modifications: H3K23ac H3K27ac, binder concentration: 50 nM",0.0196 ± 0.0013
same,peptide microarray binding signal,"[1]; peptide modifications: H3K23ac H3K27ac, binder concentration: 500 nM",0.0397 ± 0.0034
same,peptide microarray binding signal,"[2]; peptide modifications: H3K23ac H3K27ac, binder concentration: 10 nM",0.0424 ± 0.0038
same,peptide microarray binding signal,"[2]; peptide modifications: H3K23ac H3K27ac, binder concentration: 100 nM",0.0536 ± 0.0026
same,peptide microarray binding signal,[3]; [9],0.0164 ± 0.0012
same,peptide microarray binding signal,[3]; [10],0.0172 ± 0.00041
same,peptide microarray binding signal,[4]; [9],0.016 ± 0.002
same,peptide microarray binding signal,[4]; [10],0.00848 ± 0.00094
B4,peptide microarray binding signal,"[1]; peptide modifications: H3K23me2 H3K27me2, binder concentration: 50 nM",0.00511 ± 6.7e-05
same,peptide microarray binding signal,"[1]; peptide modifications: H3K23me2 H3K27me2, binder concentration: 500 nM",0.00781 ± 0.00026
same,peptide microarray binding signal,"[2]; peptide modifications: H3K23me2 H3K27me2, binder concentration: 10 nM",0.0143 ± 0.0011
same,peptide microarray binding signal,"[2]; peptide modifications: H3K23me2 H3K27me2, binder concentration: 100 nM",0.0265 ± 0.003
same,peptide microarray binding signal,[3]; [11],0.001114 ± 9.2e-06
same,peptide microarray binding signal,[3]; [12],0.000799 ± 8.3e-06
same,peptide microarray binding signal,[4]; [11],0.000861 ± 5.4e-05
same,peptide microarray binding signal,[4]; [12],0.000692 ± 1.9e-05
B5,peptide microarray binding signal,"[1]; peptide modifications: H3K23me3 H3K27me3, binder concentration: 50 nM",0.00527 ± 0.00011
same,peptide microarray binding signal,"[1]; peptide modifications: H3K23me3 H3K27me3, binder concentration: 500 nM",0.00571 ± 0.00016
same,peptide microarray binding signal,"[2]; peptide modifications: H3K23me3 H3K27me3, binder concentration: 10 nM",0.0186 ± 0.00059
same,peptide microarray binding signal,"[2]; peptide modifications: H3K23me3 H3K27me3, binder concentration: 100 nM",0.0317 ± 0.00033
same,peptide microarray binding signal,[3]; [13],0.0764 ± 0.0055
same,peptide microarray binding signal,[3]; [14],0.116 ± 0.014
same,peptide microarray binding signal,[4]; [13],0.115 ± 0.01
same,peptide microarray binding signal,[4]; [14],0.08 ± 0.0081
B6,peptide microarray binding signal,"[1]; peptide modifications: H3K23me1 H3K27me2, binder concentration: 50 nM",0.00395 ± 5.6e-05
same,peptide microarray binding signal,"[1]; peptide modifications: H3K23me1 H3K27me2, binder concentration: 500 nM",0.002619 ± 2.1e-05
same,peptide microarray binding signal,"[2]; peptide modifications: H3K23me1 H3K27me2, binder concentration: 10 nM",0.00537 ± 9.5e-05
same,peptide microarray binding signal,"[2]; peptide modifications: H3K23me1 H3K27me2, binder concentration: 100 nM",0.00539 ± 7.3e-05
same,peptide microarray binding signal,[3]; [15],0.00217 ± 0.00021
same,peptide microarray binding signal,[3]; [16],0.00331 ± 4.7e-05
same,peptide microarray binding signal,[4]; [15],0.0018 ± 6.4e-05
same,peptide microarray binding signal,[4]; [16],0.00161 ± 3.1e-05
B7,peptide microarray binding signal,"[1]; peptide modifications: H3K23me3 H3K27me2, binder concentration: 50 nM",0.00871 ± 0.00075
same,peptide microarray binding signal,"[1]; peptide modifications: H3K23me3 H3K27me2, binder concentration: 500 nM",0.0107 ± 0.0013
same,peptide microarray binding signal,"[2]; peptide modifications: H3K23me3 H3K27me2, binder concentration: 10 nM",0.0148 ± 0.0008
same,peptide microarray binding signal,"[2]; peptide modifications: H3K23me3 H3K27me2, binder concentration: 100 nM",0.0242 ± 0.0018
same,peptide microarray binding signal,[3]; [17],0.0639 ± 0.034
same,peptide microarray binding signal,[3]; [18],0.0807 ± 0.021
same,peptide microarray binding signal,[4]; [17],0.0464 ± 0.016
same,peptide microarray binding signal,[4]; [18],0.0257 ± 0.0034
B8,peptide microarray binding signal,"[1]; peptide modifications: H3K23ac H3K27me1, binder concentration: 50 nM",0.0068 ± 0.00024
same,peptide microarray binding signal,"[1]; peptide modifications: H3K23ac H3K27me1, binder concentration: 500 nM",0.0141 ± 0.0013
same,peptide microarray binding signal,"[2]; peptide modifications: H3K23ac H3K27me1, binder concentration: 10 nM",0.0291 ± 0.00095
same,peptide microarray binding signal,"[2]; peptide modifications: H3K23ac H3K27me1, binder concentration: 100 nM",0.0373 ± 0.0027
same,peptide microarray binding signal,[3]; [19],0.0154 ± 0.0014
same,peptide microarray binding signal,[3]; [20],0.0175 ± 0.003
same,peptide microarray binding signal,[4]; [19],0.00459 ± 0.00035
same,peptide microarray binding signal,[4]; [20],0.00513 ± 0.00045
B9,peptide microarray binding signal,"[1]; peptide modifications: H3K23me3 H3K27me1, binder concentration: 50 nM",0.00426 ± 0.00018
same,peptide microarray binding signal,"[1]; peptide modifications: H3K23me3 H3K27me1, binder concentration: 500 nM",0.00776 ± 0.00023
same,peptide microarray binding signal,"[2]; peptide modifications: H3K23me3 H3K27me1, binder concentration: 10 nM",0.0209 ± 0.0012
same,peptide microarray binding signal,"[2]; peptide modifications: H3K23me3 H3K27me1, binder concentration: 100 nM",0.0322 ± 0.00049
same,peptide microarray binding signal,[3]; [21],0.0821 ± 0.0052
same,peptide microarray binding signal,[3]; [22],0.0667 ± 0.0068
same,peptide microarray binding signal,[4]; [21],0.0232 ± 0.0031
same,peptide microarray binding signal,[4]; [22],0.0156 ± 0.0017
B10,peptide microarray binding signal,"[1]; peptide modifications: H3K23me3 H3K27ac, binder concentration: 50 nM",0.00665 ± 0.00019
same,peptide microarray binding signal,"[1]; peptide modifications: H3K23me3 H3K27ac, binder concentration: 500 nM",0.0131 ± 0.00029
same,peptide microarray binding signal,"[2]; peptide modifications: H3K23me3 H3K27ac, binder concentration: 10 nM",0.0614 ± 0.0049
same,peptide microarray binding signal,"[2]; peptide modifications: H3K23me3 H3K27ac, binder concentration: 100 nM",0.0929 ± 0.0012
same,peptide microarray binding signal,[3]; [23],0.18 ± 0.021
same,peptide microarray binding signal,[3]; [24],0.218 ± 0.01
same,peptide microarray binding signal,[4]; [23],0.11 ± 0.011
same,peptide microarray binding signal,[4]; [24],0.042 ± 0.002
